The values below come from PubChem BioAssay (NCATS).

Results filed as inconclusive are left out. Calls of active or inactive are those of the source. Unless noted, calls come from the whole dose curve.

In experiment [1] the target is Androgen receptor (Homo sapiens) (UniProt P10275). Kind of experiment: qHTS assay for small molecule agonists of androgen receptor signaling (AID 588515; active = well fitted curve in the direction sought with a large enough effect in the signal ratio, with a control signal flat; the % refers to the signal ratio; note: % is set by controls: 0 for no effect and ±100 for the full control effect). The conditions noted are these: AR-UAS-bla HEK293, beta-lactamase ratio, agonist 16 h; stronger effect = higher value. A digest of the protocol: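 EC50 and efficacy came from Hill fits of titrations (up to 92 uM) normalized to 30 nM R1881 as 100% and DMSO as 0%. Compound exposure was 16 h at 37 C on AR-UAS-bla HEK293 cells, with a 405/460/530 nm CCF4 fluorescence read.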
Background: qHTS replaces the single test concentration by a dilution series.

Experiment [2] can be described thus: qHTS assay for small molecule antagonists of peroxisome proliferator-activated receptor delta signaling (AID 588535; active = well fitted inhibition curve with a large enough effect in the signal ratio, with a control signal flat, not every such curve was filed as active; the % refers to the signal ratio; note: potency is the fitted concentration of half-maximal effect;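 for max response: cells co-treated with a PPAR-delta agonist as stimulator during compound exposure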). The conditions noted are these: HEK293T PPARd-UAS-bla, beta-lactamase FRET ratio, 18 h; 460 nm channel. In short, it runs like this:
(§1)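 Antagonist-mode beta-lactamase reporter (GeneBLAzer PPAR-delta-UAS-bla) in HEK293T cells, 2% charcoal/dextran FBS, 4000 cells/well. Compound titrations, 18 h at 37 C; CCF4 ratio read, IC50 and efficacy from Hill fits.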

Experiment [3] has as its target Peroxisome proliferator-activated receptor delta (Homo sapiens) (UniProt Q03181). The description is as above. The settings on record: HEK293T PPARd-UAS-bla, beta-lactamase FRET ratio, 18 h; series mostly up to 76.7 µM. In short, it runs like this: as §1
The target in experiment [4] is Peroxisome proliferator-activated receptor gamma (Homo sapiens) (UniProt P37231). Kind of experiment: qHTS assay for small molecule agonists of peroxisome proliferator-activated receptor gamma signaling (AID 588536; active = well fitted curve in the direction sought with a large enough effect in the signal ratio, with a control signal flat, not every such curve was filed as active; the % refers to the signal ratio;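 note: 0% = DMSO basal wells and 100% = rosiglitazone at 2 µM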). The settings on record: HEK293 PPARg-UAS-bla, beta-lactamase ratio, 16 h; series mostly up to 76.7 µM. In short, it runs like this: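 GeneBLAzer PPAR-gamma-UAS-bla HEK293 cells in 1% charcoal/dextran-treated FBS medium were treated 16 h at 37 C with compounds. Beta-lactamase activity was read by CCF4 ratio (460/530 nm). Response was normalized to 2 uM rosiglitazone (100%) and DMSO, then Hill-fitted for EC50 and efficacy.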

Experiment [5] shares this target. Briefly: qHTS assay for small molecule antagonists of peroxisome proliferator-activated receptor gamma signaling (AID 588537; active = well fitted inhibition curve with a large enough effect in the signal ratio, with a control signal flat, not every such curve was filed as active; the % refers to the signal ratio;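 note: reporter cells co-stimulated with 50 nM rosiglitazone agonist during compound treatment; % of control where 0% means no effect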). The settings on record: HEK293 PPARg-UAS-bla, beta-lactamase ratio, antagonist mode; series mostly up to 76.8 µM. In short, it runs like this:
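PPARγ-UAS-bla HEK293 cells (3000/well) in 1% charcoal/dextran-stripped FBS are treated with compound, then stimulated with 50 nM rosiglitazone for 16 h at 37 °C. Read-out is CCF4 β-lactamase fluorescence after 2 h at RT. IC50 comes from Hill fits normalised to rosiglitazone and DMSO.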

Experiment [6] can be described thus: qHTS assay for small molecule agonists of retinoid X receptor alpha signaling (AID 588544).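 For activation: 0% = DMSO basal wells and 100% = reference agonist.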 Note: potency is the fitted concentration of half-maximal effect. The settings on record: HEK293T RXRa-UAS-bla, beta-lactamase reporter, 18 h; 530 nm emission.
Experiment [7] concerns the target Retinoic acid receptor RXR-alpha (Homo sapiens) (UniProt P19793). The experiment is described as above. The settings on record: HEK293T RXRa-UAS-bla, beta-lactamase reporter, 18 h; series mostly up to 76.7 µM.
Experiment [8] deals with Glucocorticoid receptor (Homo sapiens) (UniProt P04150). Kind of experiment: qHTS assay for small molecule antagonists of glucocorticoid receptor signaling (AID 588533; active = well fitted inhibition curve with a large enough effect in the signal ratio, with a control signal flat, not every such curve was filed as active; the % refers to the signal ratio;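 note: cells stimulated with 2 nM dexamethasone as agonist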; note: potency is the fitted concentration of half-maximal effect). The settings on record: HeLa MMTV-bla, GRE beta-lactamase ratio, antagonist mode, 18 h; series mostly up to 76.8 µM. A digest of the protocol: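 Antagonist-mode qHTS: compound titrations added to GRE-bla HeLa cells, then dexamethasone 2 nM final; 18 h, 37 C. CCF4 FRET fluorescence normalized to dexamethasone and DMSO; IC50 from Hill fit.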

Experiment [9] deals with Androgen receptor (Homo sapiens) (UniProt P10275). Kind of experiment: qHTS assay for small molecule antagonists of androgen receptor signaling (AID 588516; active = well fitted curve in the direction sought with a large enough effect in the signal ratio, with a control signal flat, not every such curve was filed as active; the % refers to the signal ratio; note: % is set by controls: 0 for no effect and ±100 for the full control effect). The conditions noted are these: AR-UAS-bla HEK293, beta-lactamase ratio, antagonist mode, 16 h; series mostly up to 76.8 µM. In short, it runs like this: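 HEK293 AR-UAS-bla cells, 10% dialyzed FBS medium; cpd titration + R1881 10 nM final, 16 h 37 C; CCF4 2 h RT; FRET ratio; IC50/efficacy via Hill fit.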

Experiment [10] can be described thus: qHTS assay for small molecule disruptors of the mitochondrial membrane potential - 1 hr assay (AID 651754). Note: potency is the fitted concentration of half-maximal effect; nearly all actives have a fitted effect of over 35% in size. The settings on record: series mostly up to 92.2 µM. In short, it runs like this: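 HepG2 cells, attached overnight, were exposed to compound for 1 hr at 37C, then stained 30 min with a potentiometric dye. Ratio of red aggregate (590nm) to green monomer (535nm) fluorescence reports membrane potential; collapse shifts signal toward green.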

A short description of experiment [11]: qHTS assay for small molecule activators of the human pregnane X receptor (PXR) signaling pathway (AID 720659; call rule not given here; note: 0% is about no effect). The conditions noted are these: DPX-2 HepG2 CYP3A4-luciferase, 24 h; series mostly up to 92.3 µM.

Retinoic acid receptor RXR-alpha (Homo sapiens), sequence (P19793 whole entry, looked up): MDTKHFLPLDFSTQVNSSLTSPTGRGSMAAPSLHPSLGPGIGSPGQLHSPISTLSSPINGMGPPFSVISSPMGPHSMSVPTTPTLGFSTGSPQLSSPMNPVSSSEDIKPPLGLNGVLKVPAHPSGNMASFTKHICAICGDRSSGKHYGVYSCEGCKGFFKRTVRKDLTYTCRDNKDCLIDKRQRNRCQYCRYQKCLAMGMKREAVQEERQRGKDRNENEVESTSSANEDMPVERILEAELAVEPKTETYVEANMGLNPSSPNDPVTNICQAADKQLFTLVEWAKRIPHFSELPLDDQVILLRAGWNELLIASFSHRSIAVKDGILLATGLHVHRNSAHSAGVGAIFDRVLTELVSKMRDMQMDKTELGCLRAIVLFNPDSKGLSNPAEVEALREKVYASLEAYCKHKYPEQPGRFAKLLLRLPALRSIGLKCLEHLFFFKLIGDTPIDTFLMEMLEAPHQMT
Glucocorticoid receptor (Homo sapiens), sequence (P04150 whole entry, looked up): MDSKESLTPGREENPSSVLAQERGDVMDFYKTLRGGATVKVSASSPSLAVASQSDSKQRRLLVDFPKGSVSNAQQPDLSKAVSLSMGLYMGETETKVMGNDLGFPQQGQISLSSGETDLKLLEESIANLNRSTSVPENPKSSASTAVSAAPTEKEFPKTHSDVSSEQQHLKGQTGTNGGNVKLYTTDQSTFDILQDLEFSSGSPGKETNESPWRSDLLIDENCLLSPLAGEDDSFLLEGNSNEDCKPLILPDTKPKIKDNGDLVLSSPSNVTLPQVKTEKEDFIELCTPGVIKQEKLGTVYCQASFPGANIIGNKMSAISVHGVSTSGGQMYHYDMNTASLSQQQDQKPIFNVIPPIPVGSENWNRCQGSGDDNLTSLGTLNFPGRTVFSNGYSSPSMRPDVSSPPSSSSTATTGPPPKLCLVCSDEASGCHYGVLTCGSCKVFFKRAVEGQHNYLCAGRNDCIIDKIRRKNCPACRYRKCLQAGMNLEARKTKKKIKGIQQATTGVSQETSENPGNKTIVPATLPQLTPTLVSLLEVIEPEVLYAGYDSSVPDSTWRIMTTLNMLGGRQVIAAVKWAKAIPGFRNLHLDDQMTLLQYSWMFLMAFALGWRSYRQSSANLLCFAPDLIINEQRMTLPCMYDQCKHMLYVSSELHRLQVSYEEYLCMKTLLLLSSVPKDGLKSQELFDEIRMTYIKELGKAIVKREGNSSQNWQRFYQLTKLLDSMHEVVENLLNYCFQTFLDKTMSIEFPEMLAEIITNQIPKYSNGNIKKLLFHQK
Androgen receptor (Homo sapiens), sequence (P10275 whole entry, looked up): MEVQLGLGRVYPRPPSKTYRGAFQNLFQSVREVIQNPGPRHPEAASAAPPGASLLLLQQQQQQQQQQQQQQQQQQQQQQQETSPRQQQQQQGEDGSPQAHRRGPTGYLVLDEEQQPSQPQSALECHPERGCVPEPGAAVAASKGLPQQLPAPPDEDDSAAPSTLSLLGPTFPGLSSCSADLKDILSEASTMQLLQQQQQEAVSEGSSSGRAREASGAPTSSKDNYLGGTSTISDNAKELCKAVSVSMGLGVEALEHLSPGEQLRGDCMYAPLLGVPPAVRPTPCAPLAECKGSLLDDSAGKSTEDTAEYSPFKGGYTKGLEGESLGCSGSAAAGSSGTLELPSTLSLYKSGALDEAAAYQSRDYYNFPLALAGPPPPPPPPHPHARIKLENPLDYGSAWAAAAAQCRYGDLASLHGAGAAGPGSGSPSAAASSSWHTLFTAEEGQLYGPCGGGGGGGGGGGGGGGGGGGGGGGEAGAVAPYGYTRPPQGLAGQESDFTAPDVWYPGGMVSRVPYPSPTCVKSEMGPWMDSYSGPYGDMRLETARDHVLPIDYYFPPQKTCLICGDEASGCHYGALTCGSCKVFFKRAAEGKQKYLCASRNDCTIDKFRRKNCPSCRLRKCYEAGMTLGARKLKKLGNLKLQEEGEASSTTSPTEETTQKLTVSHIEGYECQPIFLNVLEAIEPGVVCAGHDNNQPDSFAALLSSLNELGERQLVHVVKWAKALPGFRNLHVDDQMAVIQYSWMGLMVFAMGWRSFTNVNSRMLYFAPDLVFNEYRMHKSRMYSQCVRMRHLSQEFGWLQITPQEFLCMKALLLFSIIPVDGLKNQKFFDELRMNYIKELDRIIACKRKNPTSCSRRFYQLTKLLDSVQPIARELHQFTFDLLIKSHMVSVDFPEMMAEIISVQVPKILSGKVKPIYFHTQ
Peroxisome proliferator-activated receptor delta (Homo sapiens), sequence (Q03181 whole entry, looked up): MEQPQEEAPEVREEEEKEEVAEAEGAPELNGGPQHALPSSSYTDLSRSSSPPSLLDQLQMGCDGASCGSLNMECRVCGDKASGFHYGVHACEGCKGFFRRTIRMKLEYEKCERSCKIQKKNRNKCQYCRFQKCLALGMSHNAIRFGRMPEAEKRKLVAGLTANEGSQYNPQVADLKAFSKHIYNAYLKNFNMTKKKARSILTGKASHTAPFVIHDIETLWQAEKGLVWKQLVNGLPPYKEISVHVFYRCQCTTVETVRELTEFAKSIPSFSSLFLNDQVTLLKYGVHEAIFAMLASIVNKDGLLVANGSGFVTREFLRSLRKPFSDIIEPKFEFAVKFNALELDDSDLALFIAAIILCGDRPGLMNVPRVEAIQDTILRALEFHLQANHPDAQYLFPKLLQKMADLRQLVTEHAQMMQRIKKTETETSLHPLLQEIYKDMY
Peroxisome proliferator-activated receptor gamma (Homo sapiens), sequence (P37231 whole entry, looked up): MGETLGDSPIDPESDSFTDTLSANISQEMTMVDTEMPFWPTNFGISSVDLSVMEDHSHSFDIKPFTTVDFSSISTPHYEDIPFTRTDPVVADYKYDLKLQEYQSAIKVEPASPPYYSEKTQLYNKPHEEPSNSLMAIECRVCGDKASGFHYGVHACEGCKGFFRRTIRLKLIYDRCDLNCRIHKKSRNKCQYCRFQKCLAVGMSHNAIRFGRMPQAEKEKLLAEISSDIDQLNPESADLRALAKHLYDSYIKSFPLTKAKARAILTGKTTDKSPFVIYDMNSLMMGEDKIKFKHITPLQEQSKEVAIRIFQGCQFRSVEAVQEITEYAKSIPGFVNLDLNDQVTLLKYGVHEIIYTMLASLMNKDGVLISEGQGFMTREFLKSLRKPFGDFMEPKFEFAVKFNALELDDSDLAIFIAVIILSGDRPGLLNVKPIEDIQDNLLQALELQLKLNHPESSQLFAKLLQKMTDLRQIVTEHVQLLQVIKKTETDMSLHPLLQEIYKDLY

In the case of `CCOc1cc(C(C)(C)C)ccc1C1COC(c2c(F)cccc2F)=N1` (configuration not stated), the activation in experiment [1] is -19.9% (inactive). In addition, the max response in [2] was -21.7%. Further, the Potency entry in experiment [3] is “inactive”.
For the molecule `Cc1cc(C2CC2)nc(Nc2ccccc2)n1`, the max response is 1.7% in experiment [2] and 7.71% in experiment [6]. Further, the Potency result in experiment [3], in experiment [4], in experiment [5] and in [7] was “inactive” throughout.
For `CNc1cnn(-c2cccc(C(F)(F)F)c2)c(=O)c1Cl`, the max response in experiment [2] came out at 18.9%. Besides, the Potency entry in [3] was “inactive”.
As to `CSc1nnc(C(C)(C)C)c(=O)n1N`, the Potency entry in experiment [8] and in [3] was “inactive” in each case. The results for the max response in experiment [2] and in experiment [6] were -34.1% and -15.9%, respectively. Also, the Potency in experiment [7] is 39.8 µM (active).
Regarding `CCOC(=O)COc1cc(-c2nn(C)c(OC(F)F)c2Cl)c(F)cc1Cl`, the Potency entry in experiment [9], in experiment [8], in [3] and in experiment [7] was “inactive” each time. Further, the max response in experiment [2] was determined as 58.4%; in experiment [6], 3.77%.
With `c1ccc2c(c1)[nH]c1ccccc12`, the activation in experiment [1] is 0.372% (inactive). In [10], the Potency was 59.6 µM (active).
Take `COc1nn(C(=O)NS(=O)(=O)c2ccccc2OC(F)(F)F)c(=O)n1C`: the Potency result in experiment [8], in experiment [4], in experiment [5] and in experiment [7] was “inactive” each time. Besides, the max response in experiment [6] was -2.96%. In addition, the molecule was called inactive in experiment [11].
As for `CC(C)COP(=O)(OCC(C)C)OCC(C)C`, the Potency result in [8], in experiment [3], in experiment [5] and in [7] was “inactive” in each case. Besides, the values for the max response in experiment [2] and in experiment [6] were 21.8% and -15.8%, respectively. In addition, the call in experiment [11] was inactive.
As for `CC1(C(=O)Nc2ccc(O)c(Cl)c2Cl)CCCCC1`, the max response was 11.8% in experiment [2] and -10.8% in [6]. In addition, the Potency entry in experiment [3], in [4] and in experiment [7] was “inactive” each time.
Turning to `CS(=O)(=O)NC(=O)c1cc(Oc2ccc(C(F)(F)F)cc2Cl)ccc1[N+](=O)[O-]`, the Potency entry in experiment [4] and in experiment [7] was “inactive” each time. For the same molecule, the max response in experiment [6] worked out at 1.68%. Moreover, in [11], the call was inactive.
As to `COC(=O)c1ccccc1S(=O)(=O)NC(=O)Nc1nc(C)nc(OC)n1`, the max response in [2] is 36.9%. Also, the Potency entry in experiment [3] is “inactive”.
`Nc1nc(N)nc(N)n1`: the max response in [2] was 16%. Further, the Potency entry in [3], in experiment [4], in experiment [5] and in experiment [7] was “inactive” each time. Moreover, in experiment [11], the call was inactive.
In the case of `O=[N+]([O-])c1cc(C(F)(F)F)c(Cl)c([N+](=O)[O-])c1Nc1ncc(C(F)(F)F)cc1Cl`, the call in experiment [11] was inactive.
With `COCC(=O)N(c1c(C)cccc1C)N1CCOC1=O`, the results for the max response in experiment [2] and in experiment [6] were -6.17% and -6.63%, respectively. In addition, the Potency result in experiment [3] and in experiment [7] was “inactive” each time. Further, the outcome in experiment [11] was inactive.
For `Cc1nc(N(C)C)nc(OC(=O)N(C)C)c1C`, the Potency entry in [8], in experiment [3], in experiment [4], in experiment [5] and in experiment [7] was “inactive” each time. Moreover, the max response in experiment [2] worked out at 13.1%; in experiment [6] it was 0.351%. Moreover, the molecule was classed as inactive in experiment [11].
In the case of `COc1cccc(C(=O)NN(C(=O)c2cc(C)cc(C)c2)C(C)(C)C)c1C`, the max response in experiment [2] is -0.516%; in experiment [6] it was -2.17%. Besides, the Potency entry in [3], in [5] and in experiment [7] was “inactive” each time.
Take `CCC(CC)Nc1c([N+](=O)[O-])cc(C)c(C)c1[N+](=O)[O-]`: the Potency entry in experiment [8], in experiment [3], in experiment [4], in experiment [5] and in [7] was “inactive” throughout. The figures for the max response in experiment [2] and in experiment [6] were -38.2% and 4.16%, respectively.
Consider `CN1COCN(Cc2cnc(Cl)s2)/C1=N\[N+](=O)[O-]`, for which the Potency entry in experiment [8], in experiment [3], in experiment [5] and in [7] was “inactive” each time. The max response in [2] was -72.6%. For the same molecule, the molecule was classed as inactive in experiment [11].
As to `O=C/C(Cl)=C(/Cl)C(=O)O`, in experiment [11], the molecule was classed as inactive.
Turning to `C[Si](Cn1cncn1)(c1ccc(F)cc1)c1ccc(F)cc1`, the Potency result in experiment [5] is “inactive”.
With `CCCSP(=O)(OCC)Oc1ccc(Br)cc1Cl` (configuration not stated), in experiment [2], the max response came out at 5.89%. In addition, the Potency result in experiment [3], in experiment [4] and in experiment [7] was “inactive” each time. In addition, in experiment [11], the outcome was inactive.
As to `O=C(O)c1c(Cl)ccc2cc(Cl)cnc12`, the Potency result in [8], in experiment [3], in experiment [5] and in experiment [7] was “inactive” each time. Also, the max response in experiment [2] was 71.4%; in [6] it was -15.1%. Besides, in [11], the outcome was inactive.
Regarding `C#CCC1=C(C)[C@H](OC(=O)[C@H]2[C@H](C=C(C)C)C2(C)C)CC1=O`, the max response in experiment [2] came to 25.2%. The Potency entry in [3], in experiment [4] and in [7] was “inactive” throughout.
On to `CCC(C)(c1ccc(O)cc1)c1ccc(O)cc1`, for which the Potency entry in experiment [4], in experiment [5] and in experiment [7] was “inactive” throughout. The max response in experiment [6] came to 3.09%.
On to `CC(C)(C)c1ccc(CSc2cnn(C(C)(C)C)c(=O)c2Cl)cc1`, for which the call in experiment [11] was inactive.
Turning to `C1CC[CH]([Sn]([CH]2CCCCC2)[CH]2CCCCC2)CC1`, the Potency result in experiment [8] is “inactive”. Besides, the molecule was called inactive in [11].
Turning to `CSC1=N[C@@](C)(c2ccccc2)C(=O)N1Nc1ccccc1`, in experiment [6], the max response is 25.5%. Moreover, the Potency result in experiment [7] was “inactive”.
Turning to `COC(=O)N(OC)c1ccccc1COc1ccn(-c2ccc(Cl)cc2)n1`, the max response in experiment [6] was -23.9%. Besides, the Potency result in [7] is “inactive”. Moreover, the molecule was called inactive in experiment [11].
As for `CCC[CH2][Sn]1([CH2]CCC)[O]C(=O)C=CC(=O)[O]1`, the results for the Potency in experiment [8] and in [3] were 15.8 µM (active) and 5.01 µM (active), respectively. For the same molecule, the max response in [2] was -94%. Moreover, the outcome in experiment [11] was inactive.
In the case of `O=C(O)[C@@H]1[C@H](C(=O)O)[C@@]2(Cl)C(Cl)=C(Cl)[C@]1(Cl)C2(Cl)Cl`, the Potency entry in [8], in [3] and in experiment [7] was “inactive” each time. For the same molecule, the max response is 2.51% in [2] and -1.73% in experiment [6].
Turning to `O=P(Oc1ccccc1)(Oc1ccccc1)Oc1ccccc1`, the Potency result in [8], in experiment [3] and in experiment [4] was “inactive” each time. In addition, in experiment [2], the max response turned out to be 29%.
Turning to `CN(C)c1ccc(C(=O)c2ccc(N(C)C)cc2)cc1`, in experiment [4], the Potency entry is “inactive”.
For the molecule `CCC[CH2][Sn]([CH2]CCC)([CH2]CCC)[O][Sn]([CH2]CCC)([CH2]CCC)[CH2]CCC`, the Potency in experiment [7] is 0.355 µM (active).
For `CCC(C)c1cc([N+](=O)[O-])cc([N+](=O)[O-])c1O` (configuration not stated), the max response in [2] stood at 0.93%. The Potency result in experiment [3] and in [4] was “inactive” each time.
Take `CCC[CH2][Sn]([Cl])([Cl])[CH2]CCC`: the Potency in experiment [8] is 15.8 µM (active); in [3], 3.98 µM (active). The max response in experiment [2] was -91.3%.
